Shown are actives, neighbours in structure and some others; about 19% of the full set was active somewhere.
HT1080 IDH1KD tx: HT-1080 IDH1 knockdown cell toxicity (counter line); HT-1080 IDH1 knockdown viability, ATP luminescence, 48 h; Potency, µM (highest dose often 46.1 µM), inactives show at the highest dose activity, negative = toxicity, most hits filed as cytotoxic; 360,000 compounds, 2% hits;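 note: potency is the fitted concentration of half-maximal effect; 0% = DMSO wells and -100% = cell-free medium wells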
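After a 2 h attachment period, IDH1KD HT-1080 cells took pin-transferred compound for 48 h at 37 °C; ATP-based luminescence after 10 min room-temperature reagent incubation reported viability.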
HT1080NT lethal: kills 2HG-producing HT-1080-NT fibrosarcoma cells; HT-1080-NT fibrosarcoma viability, CellTiter-Glo ATP luminescence, 48 h; Potency, µM (doses to about 46.1 µM), for the others: at the top dose activity, negative = less viability, usual class: cytotoxic; 360,000 compounds, 1.6% hits; AID 686970;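 note: NT is the 2HG producing partner of a matched IDH1 knockdown line; potency is the fitted concentration of half-maximal effect; 0% = DMSO-treated cells and -100% = media-only wells without cells; nearly all actives have a fitted effect of over 55% in size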
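Toxicity toward the 2HG-producing NT line was scored as %Activity, normalised to DMSO and no-cell wells, from CellTiter-Glo luminescence after 48 hours' treatment.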
DT40 TDP1 CPT: growth inhibition of DT40 Tdp1-/-;hTDP1 cells with camptothecin (screen for TDP1 inhibitors); chicken DT40 Tdp1-/-;hTDP1 cells + 20 nM CPT, ATP luminescence, 48 h; Potency, µM (series often up to 46.2 µM), for inactives: at the top dose activity change, negative = growth inhibition, most hits filed as inhibitors; 420,000 compounds, 12% hits; AID 686979; note: potency is the fitted concentration of half-maximal effect; nearly all actives have a fitted effect of over 55% in size
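Chicken DT40 Tdp1-/- cells complemented with human TDP1, 400 cells/well, exposed to compounds plus 20 nM camptothecin for at least 48 h at 37 C; viability read as ATP content by CellTiter-Glo luminescence.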
IL1B secr inh: inflammasome signaling inhibition, IL-1 beta readout. THP-1 LPS/ATP IL-1B secretion, AlphaLISA, 16 h; stronger effect = lower value. activity change, % at 57.5 µM. 360,000 compounds, 4.7% hits; in the data active = activity change below about -50%; inconclusive = mostly about -30% to -49%
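THP-1 cells pretreated 1 hr with compounds (up to 57.5 uM final), then stimulated with LPS (250 ng/mL final) plus ATP (1.25 mM final); secreted IL-1B measured by AlphaLISA after 16 hr, decreased signal indicating inhibition.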
TDP1 cell noCPT: qHTS for Inhibitors of human tyrosyl-DNA phosphodiesterase 1 (TDP1): qHTS in cells in absence of CPT. Potency, µM (highest dose often 46.2 µM), inactives show at the highest dose activity change, negative = growth inhibition, usual class: inhibitors. DT40 Tdp1-/- hTDP1 cells, no CPT, ATP luminescence, 48 h. 420,000 compounds, 15% hits. AID 686978, 2013; note: potency is the fitted concentration of half-maximal effect; nearly all actives have a fitted effect of over 55% in size
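No-CPT arm: Tdp1-/-;hTDP1 DT40 cells (400/well) plus compounds, incubated ≥48 hr at 37 °C. Readout CellTiter-Glo luminescence.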
* = called active by the depositor; u = inconclusive; x = no result shown; [ ] = another dose, or the depositor's remark. Unless noted, calls come from the whole dose curve; as a rule, active = well fitted curve in the direction sought with a large enough effect; inconclusive = small, poorly fitted or top-dose-only effect, or another doubt; inactive = no such curve, though single readings can be large; an effect the other way counts as inactive or inconclusive. Unless noted, % is set by controls: 0 for no effect and ±100 for the full control effect.

SMILES	HT1080 IDH1KD tx	HT1080NT lethal	DT40 TDP1 CPT	IL1B secr inh	TDP1 cell noCPT
O=C(N/N=C/c1cn(-c2ccccc2)nc1-c1cccnc1)c1cccnc1	11%	3%	-29%	u	-22%
Cc1cc(N/N=C/c2ccc(O)c(C)c2O)nc(-c2ccccc2O)n1	u	u	13µM*	-98*	9.2µM*
O=CN/C=C/c1cc(O)ccc1O	-19%	-18%	4.1µM*	-22	4.6µM*
CCOc1ccc2[nH]cc(C(=O)NCc3ccccc3)c(=O)c2c1	-2%	-13%	16µM*	-10	21µM*
Cn1c(NC(=O)c2ccccc2)c(-c2cccs2)c(=O)c2ccccc21	u	1%[9.24 µM]	15µM*	-26	16µM*
COC(=O)c1ccc(C(=O)OC)c(NC(=S)N2CCOCC2)c1	12%	15%	1%	34	8%
O=C(Nc1ccc(F)c(Cl)c1)C1CCN(S(=O)(=O)c2ccc3c(c2)CCCN3C(=O)C2CCC2)CC1	x	x	9.2µM*	x	12µM*
CCOc1ccccc1NC(=O)CSc1cn(CC(=O)N2CCCCCC2)c2ccccc12	x	x	u	x	26µM*
COC(=O)c1c(C)[nH]c(O)c1C=Nc1ccc(C(C)C)cc1	-4%	9%	u	-101*	18µM*
O=[N+]([O-])c1cccc(/C=N/Nc2cc(Cl)nc(-c3ccccc3)n2)c1	4%	6%	u	-77*	21µM*
COC(=O)C1=CN(c2ccc(C(C)(C)C)cc2)C(N)=C(C#N)C1c1cccc2ccccc12 (stereo unspecified)	u	u	15µM*	7	13µM*
COc1ccc(/C=C2\SC(=O)NC2=S)cc1OC	u	u	10µM*	-74*	u
Cc1cccnc1C(NC(=O)C1CCN(Cc2ccccc2)CC1)c1ccc(F)cc1 (stereo unspecified)	-28%	-37%	u	-15	u
C[C@@H]1CN([C@@H](C)CO)C(=O)c2cc(NC(=O)Nc3ccccc3)ccc2O[C@H]1CN(C)C(=O)Nc1cccc2ccccc12	0%	15%	13µM*	-1	18µM*
CN1N=C(C(=O)N2CCOc3ccc(CN4CCCC(C(=O)c5cccnc5)C4)cc3C2)CCC1=O (stereo unspecified)	x	x	4%[9.04 µM]	x	u
O=C(N/N=C/c1ccccn1)c1sc2ccccc2c1Cl	u	-12%	16µM*	202	13µM*
Cn1ncc(Cl)c1C(=O)NCc1ccc2c(c1)OCO2	-9%	-1%	u	36	u
CN(C)CCCN(C(=O)c1ccc(S(=O)(=O)N2CCCC2)cc1)c1nc2ccc(Br)cc2s1	23µM*	21µM*	23µM*	-52*	21µM*
CS(=O)(=O)c1nc(-c2ccccc2)cc(C(F)(F)F)n1	12µM*	21µM*	1µM*	-96*	1.2µM*
O=C(Nc1ccc(F)cc1F)N1CCN(c2ccc(Cl)c(Cl)c2)CC1	x	x	6.5µM*	x	4.6µM*
Cc1ccc(SCc2ccc(C(=O)N3CCCC3)cc2)cc1	-16%	-21%	5%	-3	u
CN(C)c1ccc(/C=C/c2ccnc3ccccc23)cc1N	x	x	2.8µM*	x	2.5µM*
O=C(Cn1c(=O)n(-c2cccc(Cl)c2)c(=O)c2sc3ccccc3c21)N1CCCC1	x	x	u	x	15µM*
COc1ccc(CNc2ncnc3c2c(-c2ccccc2)cn3-c2ccc(C)c(Cl)c2)cc1	x	x	-28%	x	-21%
Cc1nc2c(=O)[nH]c(=S)[nH]c2[nH]c1=O	1%	1%	4%	4	13%
SMILES	HT1080 IDH1KD tx	HT1080NT lethal	DT40 TDP1 CPT	IL1B secr inh	TDP1 cell noCPT
CCN1CCN(CC(O)COC(c2ccccc2)c2ccccc2C)CC1 (stereo unspecified)	0%	-5%	u	2	-10%
O=C(c1cccc2ccccc12)N1CCC(N2CCN(c3ccccc3)CC2)CC1	-3%	0%	-26%	-8	u
COc1ccc(Br)cc1/C=c1\sc2nc(-c3ccco3)nn2c1=O	8%	4%	u	-6	u
Cc1c(C(=O)OCCOc2ccccc2)[nH]c2c1C(=O)CC(c1ccccc1Cl)C2 (stereo unspecified)	x	x	1.5µM*	x	1.5µM*
COc1ccc(C(CNC(=O)COc2cc(C)c(Cl)c(C)c2)N2CCCCC2)cc1 (stereo unspecified)	-2%	-1%	23µM*	u	16µM*
NC(c1csc(NC(=O)Nc2ccccc2)n1)C1CCCCC1 (stereo unspecified)	u	u	u	u	15µM*
CC(C)CC1C(=O)N(Cc2cn(Cc3ccco3)nn2)CCS(=O)(=O)N1Cc1ccc(-c2ccc(Cl)cc2)cc1 (stereo unspecified)	u	u	18µM*	-53*	13µM*
COCC(=O)Nc1cc(C(=O)N2CCCCC2c2nccn2C)cc2nc(-c3ccccc3)n(C)c12 (stereo unspecified)	x	x	-9%[9.04 µM]	x	-8%
Cc1ccccc1CN1C(=O)C2(c3ccccc31)N(c1ccccc1)C(=O)CS2(=O)=O (stereo unspecified)	x	x	-22%	x	-16%
Cc1cc2nc(/N=C(\N)NC(=O)N3c4ccccc4Sc4ccccc43)nc(C)c2cc1C	22%	19%	u	-7	15µM*
O=C(O)COc1ccc2c3c(c(=O)oc2c1)CCC3	22%	20%	-15%	19	-7%
COc1ccccc1Cc1c(-c2ccc(C#N)cc2)nc2ccc(Br)cn12	-17%	-16%	21µM*	-24	16µM*
Cc1cc2c(NC3CCCCC3)ncnc2s1	-5%	-23%	u	-12	13µM*
O=C(CSc1nnc(-c2ccco2)n1Cc1ccccc1)NCc1ccccc1	8%	4%	-30%	-8	u
CCc1ccc(-c2nc(CS(=O)CC(=O)NCCCN3CCOCC3)c(C)o2)cc1 (stereo unspecified)	3%	-18%	-23%	38	7%
NCCCC[C@H](N)C(=O)O	x	x	-7%	x	9%
CN(C)/C=C1\Oc2ccc3ccccc3c2C1=O	0%	2%	11%	-5	-12%
CCN(CC)c1ccccc1/C=C/[n+]1ccc(CCCCI)c2ccccc21	x	x	0.63µM*	x	0.56µM*
Cc1ccc(NC(=O)C2CCN(S(=O)(=O)c3ccc4c(c3)oc(=O)n4C)CC2)cc1	2%	0%	-4%	15	15%
C=C1C(=O)[C@@]23[C@H](O)C[C@@H]4C(C)(C)CC[C@H](O)[C@]4(C)[C@@H]2C[C@H](O)[C@@H]1[C@H]3O	u	-29%	3.3µM*	u	u

Source: PubChem (National Center for Advancing Translational Sciences (NCATS))
